Assay [1] is described as follows: ATG_E_Box_CIS: Attagene CIS-FACTORIAL HepG2 Assay for human Enhancer Box (E-box) (AID 2282936). The conditions noted are these: HepG2 E-box cis-reporter transcription, actives raise or lower the signal. The method in brief: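 Multiplexed CIS reporter system in transiently transfected HepG2 cells measures native transcription factor activity. Reporter RNA after 24 h exposure is profiled by RT-PCR-capillary electrophoresis.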

A short description of assay [2]: ATG_M_61_CIS: Attagene CIS-FACTORIAL HepG2 Assay for M61 Transcription Factor (Internal Marker) (AID 2282937). The settings on record: HepG2 Attagene CIS-FACTORIAL M61 internal marker reporter; actives raise or lower the signal. The gist of the method:
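Human liver HepG2, transient MRTU transfection (cis promoter elements), 24 h compound. Total RNA → oligo(dT) RT → PCR → FAM label → HpaI → CE. Internal background marker; bidirectional fitting, DMSO = baseline.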

Assay [3] in a line: ATG_EGR_CIS: Attagene CIS-FACTORIAL HepG2 Assay for human Early Growth Response 1 (EGR1) (AID 2282938). The conditions noted are these: HepG2 Attagene CIS-FACTORIAL EGR reporter mRNA; actives raise or lower the signal. The method in brief: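 Transient transfection of human HepG2 with multiple cis-regulated reporter units, chemical exposure 24 h, total RNA isolated. Reverse transcription, PCR, fluorescent labelling and capillary electrophoresis quantify reporter transcripts; activity fitted bidirectionally against DMSO.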

The nature of assay [4]: ATG_M_19_CIS: Attagene CIS-FACTORIAL HepG2 Assay for M19 Transcription Factor (Internal Marker) (AID 2282939). The conditions noted are these: HepG2 Attagene CIS-FACTORIAL M19 internal marker reporter; actives raise or lower the signal. The method in brief: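 Following a 24 h exposure, RNA from transfected HepG2 cells was reverse-transcribed, PCR-amplified with reporter-specific primers, end-labelled with 6-FAM and HpaI-digested before capillary separation. Values represent gain or loss versus DMSO.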

Assay [5] is described as follows: ATG_ERE_CIS: Attagene CIS-FACTORIAL HepG2 Assay for Estrogen Response Element (ERE) (AID 2282940). The settings on record: HepG2 ERE cis-reporter, Attagene RNA transcript; actives raise or lower the signal. The method in brief: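 HepG2, transient cis-reporter units, 24 h exposure. RNA isolated, oligo(dT) RT, reporter-specific PCR, FAM extension, HpaI cut, CE detection. Gain/loss-of-signal vs DMSO.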

Assay [6] in a line: ATG_Ets_CIS: Attagene CIS-FACTORIAL HepG2 Assay for human Erythroblast Transformation Specific (ETS) (AID 2282941). The conditions noted are these: HepG2 ETS cis-reporter transcription, actives raise or lower the signal. The gist of the method: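 After transient cis-reporter transfection, HepG2 cells receive test chemical for 24 h. Reporter mRNA levels, measured by RT-PCR and capillary electrophoresis fluorescence, are analysed bidirectionally relative to the DMSO baseline.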

Assay [7] concerns the target Hepatocyte nuclear factor 3-beta (Homo sapiens) (UniProt Q9Y261). The assay is described as follows: ATG_FoxA2_CIS: Attagene CIS-FACTORIAL HepG2 Assay for human Forkhead box A2 (FOXA2) (AID 2282942). The conditions noted are these: HepG2 cis-reporter transcription factor activity, 24 h; actives raise or lower the signal. The method in brief: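 Transient MRTU transfection of HepG2 liver cells; 24 h treatment; total RNA → oligo(dT) RT → PCR → FAM primer extension → HpaI cut → CE. Bidirectional fit vs DMSO.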

Assay [8] in a line: ATG_FoxO_CIS: Attagene CIS-FACTORIAL HepG2 Assay for human Forkhead box O (FoxO) (AID 2282943). The settings on record: HepG2 Attagene cis-reporter, FoxO element, mRNA; actives raise or lower the signal. The method in brief: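 Values reflect reporter mRNA induction or loss in HepG2 cells 24 h post-dosing, fitted bidirectionally with DMSO as negative control and baseline. Detection used RT-PCR and fluorescence capillary electrophoresis.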

The nature of assay [9]: ATG_GATA_CIS: Attagene CIS-FACTORIAL HepG2 Assay for human GATA Binding Protein (AID 2282944). The conditions noted are these: HepG2 GATA cis-element reporter, Attagene multiplex mRNA; actives raise or lower the signal. The gist of the method:
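DMSO serves as negative control and baseline for bidirectional fitting of reporter mRNA changes. HepG2 cells bearing transiently transfected cis-promoter reporters were exposed 24 h; transcripts detected via RT-PCR and capillary electrophoresis.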

Assay [10] addresses Bile acid receptor (Homo sapiens) (UniProt Q96RI1). The assay is described as follows: ATG_IR1_CIS: Attagene CIS-FACTORIAL HepG2 Assay for human Nuclear Receptor Subfamily 1 Group H Member 4 (NR1H4), IR1 submotif (AID 2282946). The conditions noted are these: IR1 reporter transcription, actives raise or lower the signal. The method in brief: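 Transient MRTU transfection, HepG2; 24 h dosing; RNA → RT-PCR → 6-FAM primer extension → HpaI digest → capillary electrophoresis fluorescence. Gain/loss of signal fitted relative to DMSO.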

A short description of assay [11]: ATG_GRE_CIS: Attagene CIS-FACTORIAL HepG2 Assay for human Glucocorticoid Response Elements (GRE) (AID 2282947). The settings on record: HepG2 GRE cis-reporter, Attagene multiplex mRNA; actives raise or lower the signal. The gist of the method:
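Following 24 h chemical exposure of transiently transfected HepG2 cells, total RNA was reverse-transcribed and reporter cDNA amplified, fluorescently labelled and sized by capillary electrophoresis. Signal gain or loss was fitted relative to DMSO vehicle.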

Assay [12] can be described thus: ATG_ISRE_CIS: Attagene CIS-FACTORIAL HepG2 Assay for human Interferon Regulatory Factor 1 (IRF1) binding to an Interferon-Stimulated Response Element (ISRE) (AID 2282948). The settings on record: HepG2 ISRE cis-reporter (Attagene), mRNA transcription readout; actives raise or lower the signal. The gist of the method:
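Quantitation relies on labelled RT-PCR fragments separated by capillary electrophoresis. Human HepG2 cells bearing cis-promoter reporter constructs were treated 24 h; DMSO served as baseline for bidirectional fitting.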

Assay [13] can be described thus: ATG_M_32_CIS: Attagene CIS-FACTORIAL HepG2 Assay for M32 Transcription Factor (Internal Marker) (AID 2282949).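 Also: background control marker of the multiplexed CIS panel rather than a real target.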 The conditions noted are these: HepG2 Attagene cis-factorial M32 reporter, mRNA; actives raise or lower the signal. The gist of the method:
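Fluorescent capillary electrophoresis peaks of HpaI-digested, FAM-labelled RT-PCR reporter products give the signal. Source: transiently transfected human liver HepG2 cells, 24 h after chemical dosing; bidirectional fitting against DMSO.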

Assay [14] in a line: ATG_M_06_CIS: Attagene CIS-FACTORIAL HepG2 Assay for M06 Transcription Factor (Internal Marker) (AID 2282950). The settings on record: HepG2 Attagene CIS-FACTORIAL M06 internal marker reporter; actives raise or lower the signal. The method in brief:
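Fluorescence-labelled RT-PCR products from cis-promoter reporter units, cut with HpaI and resolved by capillary electrophoresis, give the signal. Cells are human HepG2, dosed for 24 h. Serves as background control, fitted relative to DMSO.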

Assay [15] concerns the target Hypoxia-inducible factor 1-alpha (Homo sapiens) (UniProt Q16665). Briefly: ATG_HIF1a_CIS: Attagene CIS-FACTORIAL HepG2 Assay for human Hypoxia Inducible Factor 1 (HIF1A) (AID 2282951). The conditions noted are these: HepG2 Attagene cis-factorial HIF1a reporter transcription; actives raise or lower the signal. The method in brief: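 Transient MRTU transfection of human HepG2 liver cells, 24 h compound treatment, then total RNA isolation, oligo(dT) reverse transcription, PCR amplification, fluorescent labelling and capillary electrophoresis of reporter fragments. Gain or loss relative to DMSO.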

Assay [16] addresses Hepatocyte nuclear factor 6 (Homo sapiens) (UniProt Q9UBC0). Briefly: ATG_HNF6_CIS: Attagene CIS-FACTORIAL HepG2 Assay for human Hepatocyte Nuclear Factor 6 (HNF6) (AID 2282952). The conditions noted are these: HepG2 Attagene cis-factorial HNF6 reporter transcription; actives raise or lower the signal. The method in brief: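 HepG2, transient MRTU transfection (cis promoters); 24 h chemical exposure; total RNA → oligo(dT) RT → PCR → 6-FAM labelling → HpaI cut → CE; bidirectional fit vs DMSO.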

The target in assay [17] is Heat shock factor protein 1 (Homo sapiens) (UniProt Q00613). The assay is described as follows: ATG_HSE_CIS: Attagene CIS-FACTORIAL HepG2 Assay for human Heat Shock Transcription Factor 1 (HSE) (AID 2282953). The conditions noted are these: HepG2 HSE cis-reporter, Attagene RNA transcription; actives raise or lower the signal. The gist of the method:
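After a 24 h incubation with test chemical, transfected HepG2 cells were harvested for RNA; reporter transcripts were measured by RT-PCR and capillary electrophoresis. Values reflect gain or loss of signal relative to DMSO.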

Assay [18] is described as follows: ATG_MRE_CIS: Attagene CIS-FACTORIAL HepG2 Assay for human Metal Responsive Element (MRE) (AID 2282954). The conditions noted are these: HepG2 MRE cis-reporter transcription, Attagene multiplex; actives raise or lower the signal. The method in brief: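 Step one: transfect HepG2 with cis-regulated reporter units. Step two: dose 24 h. Step three: isolate RNA, RT-PCR, 6-FAM label, HpaI digest, capillary electrophoresis. Fit bidirectionally to DMSO.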

A short description of assay [19]: ATG_PBREM_CIS: Attagene CIS-FACTORIAL HepG2 Assay for human Phenobarbital-responsive Enhancer Module (PBREM) (AID 2282955). The settings on record: HepG2 PBREM cis-reporter, Attagene multiplexed transcription; actives raise or lower the signal. The method in brief:
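Endogenous transcription factors in human liver HepG2 cells drive a PBREM cis-element reporter, whose transcript level after 24 h treatment is quantified by RT-PCR with capillary electrophoresis; activity fitted in both directions against DMSO.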

Assay [20] is described as follows: ATG_GLI_CIS: Attagene CIS-FACTORIAL HepG2 Assay for human Zinc Finger Protein GLI1 (AID 2282945). The conditions noted are these: HepG2, Attagene cis-factorial reporter mRNA, GLI element; actives raise or lower the signal. The method in brief: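 HepG2 cells transiently transfected with cis-promoter multiplexed reporter units report endogenous transcription factor activity. After 24 h chemical exposure, reporter mRNA was quantified by RT-PCR, 6-FAM labelling, HpaI digestion and capillary electrophoresis, with bidirectional fitting against DMSO.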

Among the data in PubChem BioAssay (EPA / NIEHS) are AC50 and outcome values, retold here.

Calls of active or inactive are those of the source. The calls were made as follows: active = hit-call score of the fitted dose curve at least 0.9, where 1 is the maximum; inactive = score below 0.9.

Chain of Hepatocyte nuclear factor 6 (Homo sapiens) (Q9UBC0 whole entry, looked up): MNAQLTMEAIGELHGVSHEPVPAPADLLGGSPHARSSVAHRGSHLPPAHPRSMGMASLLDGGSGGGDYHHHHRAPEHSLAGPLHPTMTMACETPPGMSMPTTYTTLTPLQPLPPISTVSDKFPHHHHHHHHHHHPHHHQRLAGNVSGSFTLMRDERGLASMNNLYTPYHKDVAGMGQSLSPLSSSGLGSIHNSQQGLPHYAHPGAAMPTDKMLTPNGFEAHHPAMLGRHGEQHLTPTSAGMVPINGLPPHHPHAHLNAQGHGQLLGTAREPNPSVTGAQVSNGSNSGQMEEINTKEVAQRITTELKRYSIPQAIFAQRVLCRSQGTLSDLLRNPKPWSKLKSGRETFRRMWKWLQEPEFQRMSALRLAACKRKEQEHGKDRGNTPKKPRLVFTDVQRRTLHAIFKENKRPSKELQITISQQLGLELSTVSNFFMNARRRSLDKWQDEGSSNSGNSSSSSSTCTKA
Chain of Hepatocyte nuclear factor 3-beta (Homo sapiens) (Q9Y261 whole entry, looked up): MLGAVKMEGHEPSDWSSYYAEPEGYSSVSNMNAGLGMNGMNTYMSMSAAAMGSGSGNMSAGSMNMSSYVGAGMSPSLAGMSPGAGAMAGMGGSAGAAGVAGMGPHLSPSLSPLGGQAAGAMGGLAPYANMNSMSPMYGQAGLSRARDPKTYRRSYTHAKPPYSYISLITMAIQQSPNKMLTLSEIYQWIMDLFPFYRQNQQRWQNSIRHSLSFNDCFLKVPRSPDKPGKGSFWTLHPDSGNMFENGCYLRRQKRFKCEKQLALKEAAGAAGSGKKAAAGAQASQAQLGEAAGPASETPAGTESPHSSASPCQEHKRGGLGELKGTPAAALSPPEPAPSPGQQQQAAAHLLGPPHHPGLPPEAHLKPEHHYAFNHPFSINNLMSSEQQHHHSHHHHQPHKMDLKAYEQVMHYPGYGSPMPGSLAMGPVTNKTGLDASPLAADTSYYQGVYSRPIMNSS
Chain of Hypoxia-inducible factor 1-alpha (Homo sapiens) (Q16665 whole entry, looked up, the tested form may be a part): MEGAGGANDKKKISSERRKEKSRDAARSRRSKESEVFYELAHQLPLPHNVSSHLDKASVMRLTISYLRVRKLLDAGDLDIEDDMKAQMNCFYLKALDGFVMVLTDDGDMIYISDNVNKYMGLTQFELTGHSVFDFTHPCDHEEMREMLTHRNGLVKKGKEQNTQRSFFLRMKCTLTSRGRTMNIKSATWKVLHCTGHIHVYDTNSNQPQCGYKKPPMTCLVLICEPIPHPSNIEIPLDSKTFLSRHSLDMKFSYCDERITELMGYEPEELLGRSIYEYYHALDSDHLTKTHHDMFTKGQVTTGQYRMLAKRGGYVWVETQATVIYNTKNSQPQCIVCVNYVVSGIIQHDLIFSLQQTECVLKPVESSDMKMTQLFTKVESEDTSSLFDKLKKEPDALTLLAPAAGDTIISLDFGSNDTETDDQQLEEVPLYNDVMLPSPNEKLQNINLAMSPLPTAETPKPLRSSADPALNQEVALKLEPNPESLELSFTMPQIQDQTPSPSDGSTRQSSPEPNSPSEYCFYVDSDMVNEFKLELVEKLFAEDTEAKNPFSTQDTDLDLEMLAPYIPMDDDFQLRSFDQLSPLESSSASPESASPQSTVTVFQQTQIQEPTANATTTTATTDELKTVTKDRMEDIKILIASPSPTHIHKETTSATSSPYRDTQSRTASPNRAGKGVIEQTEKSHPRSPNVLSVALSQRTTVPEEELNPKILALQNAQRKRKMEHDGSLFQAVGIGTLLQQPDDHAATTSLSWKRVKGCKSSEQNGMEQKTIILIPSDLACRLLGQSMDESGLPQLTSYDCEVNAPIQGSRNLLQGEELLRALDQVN
Chain of Heat shock factor protein 1 (Homo sapiens) (Q00613 whole entry, looked up): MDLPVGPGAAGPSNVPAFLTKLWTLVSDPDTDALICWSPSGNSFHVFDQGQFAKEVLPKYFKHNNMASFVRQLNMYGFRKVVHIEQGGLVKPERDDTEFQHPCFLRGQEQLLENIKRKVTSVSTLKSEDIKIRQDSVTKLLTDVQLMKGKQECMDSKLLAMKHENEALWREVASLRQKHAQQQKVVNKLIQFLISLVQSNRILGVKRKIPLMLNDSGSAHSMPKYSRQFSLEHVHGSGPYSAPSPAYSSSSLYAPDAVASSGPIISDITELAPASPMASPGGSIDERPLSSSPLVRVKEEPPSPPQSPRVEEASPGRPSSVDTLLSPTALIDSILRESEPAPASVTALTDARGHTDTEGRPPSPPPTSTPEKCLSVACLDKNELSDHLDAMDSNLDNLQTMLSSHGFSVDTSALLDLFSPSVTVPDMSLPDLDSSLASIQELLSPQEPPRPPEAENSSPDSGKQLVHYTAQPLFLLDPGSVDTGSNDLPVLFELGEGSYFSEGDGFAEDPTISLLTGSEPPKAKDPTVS
Chain of Bile acid receptor (Homo sapiens) (Q96RI1 whole entry, looked up): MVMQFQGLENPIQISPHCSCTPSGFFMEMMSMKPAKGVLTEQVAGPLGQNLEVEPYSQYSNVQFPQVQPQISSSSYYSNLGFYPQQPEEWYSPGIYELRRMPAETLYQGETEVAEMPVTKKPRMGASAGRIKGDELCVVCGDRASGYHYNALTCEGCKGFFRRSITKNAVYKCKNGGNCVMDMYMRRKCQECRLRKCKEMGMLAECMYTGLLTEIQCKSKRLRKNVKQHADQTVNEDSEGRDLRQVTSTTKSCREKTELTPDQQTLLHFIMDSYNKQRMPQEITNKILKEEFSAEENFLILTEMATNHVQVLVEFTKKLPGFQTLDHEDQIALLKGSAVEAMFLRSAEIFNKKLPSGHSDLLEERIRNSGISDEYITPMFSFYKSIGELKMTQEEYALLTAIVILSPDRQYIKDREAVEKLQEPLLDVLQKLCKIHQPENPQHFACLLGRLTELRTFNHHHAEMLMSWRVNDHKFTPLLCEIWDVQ

As usually defined, the AC50 is the concentration at which the activity in the assay is half-maximal. `O=C(Nc1cccc(C(F)(F)F)c1)c1cc(Br)cc(Br)c1O`: the AC50 was 77.6 µM (active) in assay [1]; 25.5 µM (active) in assay [3]; 66.7 µM (active) in assay [10]; 100 µM (active) in [12]; 19.9 µM (active) in assay [15]; 46.2 µM (active) in assay [17]. Moreover, the AC50 in [18] was 85.8 µM (active); in assay [19] it was 1.89 µM (active). Further, the result in assay [2], in assay [4], in [5], in assay [6], in assay [7] and in assay [8] was inactive. For the same compound, the call in [9], in [11], in assay [13], in [14] and in [16] was inactive.
For the compound `CCC(CO)CO`, the result in assay [1], in assay [2], in [3], in assay [4], in assay [5] and in [6] was inactive. Moreover, the compound was classed as inactive in [7], in assay [8], in assay [9], in assay [11], in assay [12] and in [13]. Besides, the result in assay [14], in assay [15], in assay [16], in assay [17] and in assay [18] was inactive.
Regarding `CCOC(=O)CC(C(C)=O)C(C)=O`, the outcome in [1], in assay [2], in assay [3], in [4], in [5] and in [6] was inactive. For the same compound, the call in assay [7], in assay [8], in [9], in assay [20], in assay [11] and in assay [12] was inactive. Further, the compound was called inactive in assay [14], in [15], in assay [16], in assay [18] and in assay [19].
Consider `COc1ccc(-c2coc3cc(O)ccc3c2=O)cc1`, for which the result in [1], in assay [2], in assay [3], in [4], in assay [6] and in [7] was inactive. The compound was classed as inactive in assay [8], in [9], in assay [11], in assay [12], in [13] and in assay [14]. Further, the compound was classed as inactive in assay [15], in assay [16] and in assay [18]. Besides, the AC50 in assay [5] was 2.23 µM (active).
